The assay is described as follows: general off-target profile by competitive ABPP – fluorescence, gel-based ABPP, powder samples, selectivity assay for PAFAH2 inhibitor project, late-stage follow-up (AID 504527). The settings on record: BW5147 murine T-cell proteome, FP-Rh fluorescence, competitor FP-biotin, probe test compound; non-competed targets by FP-biotin, at 20 µM, stronger effect = lower value.

Active and inactive are the calls of the source.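 The calls were made as follows: active = two or more serine hydrolases at least half inhibited, plus every target band half blocked in a general-probe test; inactive = under two enzymes half blocked, or any target band not.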

For `C#CCOCCOCCOCCN(Cc1ccccc1)C(=O)n1nc2cccnc2n1`, the count of non-competed proteins is 3 and the call was inactive.

As for `C#CCOCCOCCOCCN(Cc1ccccc1)C(=O)n1nccn1`, the count of non-competed proteins was 0 and the compound was called active.

Turning to `C#CCOCCOCCOCCN(Cc1ccccc1)C(=O)n1ncc(-c2ccccc2)n1`, the count of non-competed proteins stood at 0 and the call was active.

For the origin of these results see PubChem BioAssay AID504527 (The Scripps Research Institute Molecular Screening Center, 2011).
